According to the supplement of paper PMC7411054:

Assays:
Settings in all cases: treatment time: 24 h
[1] = test system: HepG2-GM130-SQSTM1; test: lowest phenotypically active concentration; higher = less potent
How it was run: (§1)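 Each of fifteen gene-edited A549, HepG2 and WPMY1 reporter lines, marked with BFP for segmentation and GFP and RFP/FusionRed, was treated in four wells at 0.3, 1, 3 or 9 µM for 24 h prior to live imaging. Normalisation of per-well live-cell features used solvent control wells. Deviation needed ≥3 of 4 wells beyond the 95th percentile of control Euclidean distances, and reproducibility needed a median replicate Pearson correlation above the 95th percentile of non-replicates. Both were required for phenotypic activity.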

[2] = test system: A549-ACTB-RAB5A; test: phenotypically active (imaging signature differs from DMSO and reproducible) at any of 0.3-9 uM (binary (1 = active, 0 = inactive)); higher = active
How it was run: as §1

[3] = test system: A549-CANX-COX4; test: as above
How it was run: as §1

[4] = test system: A549-GM130-SQSTM1; test: as above
How it was run: as §1

[5] = test system: A549-TP53BP1-CLTA; test: as above
How it was run: as §1

[6] = test system: A549-TUBA1B-RELA; test: as above
How it was run: as §1

[7] = test system: HepG2-ACTB-RAB5A; test: as above
How it was run: as §1

[8] = test system: HepG2-CANX-COX4; test: as above
How it was run: as §1

[9] = test system: HepG2-GM130-SQSTM1; test: as above
How it was run: as §1

[10] = test system: HepG2-TP53BP1-CLTA; test: as above
How it was run: as §1

[11] = test system: HepG2-TUBA1B-RELA; test: as above
How it was run: as §1

[12] = test system: WPMY1-ACTB-RAB5A; test: as above
How it was run: as §1

[13] = test system: WPMY1-CANX-COX4; test: as above
How it was run: as §1

[14] = test system: WPMY1-GM130-SQSTM1; test: as above
How it was run: as §1

[15] = test system: WPMY1-TP53BP1-CLTA; test: as above
How it was run: as §1

[16] = test system: WPMY1-TUBA1B-RELA; test: as above
How it was run: as §1

[17] = test system: WPMY1-GM130-SQSTM1; test: lowest phenotypically active concentration; higher = less potent
How it was run: as §1

[18] = test system: HepG2-CANX-COX4; test: as above
How it was run: as §1

[19] = test system: A549-CANX-COX4; test: as above
How it was run: as §1

[20] = test system: A549-TP53BP1-CLTA; test: as above
How it was run: as §1

[21] = test system: HepG2-ACTB-RAB5A; test: as above
How it was run: as §1

[22] = test system: HepG2-TP53BP1-CLTA; test: as above
How it was run: as §1

[23] = test system: HepG2-TUBA1B-RELA; test: as above
How it was run: as §1

[24] = test system: WPMY1-ACTB-RAB5A; test: as above
How it was run: as §1

[25] = test system: WPMY1-CANX-COX4; test: as above
How it was run: as §1

[26] = test system: WPMY1-TP53BP1-CLTA; test: as above
How it was run: as §1

[27] = test system: WPMY1-TUBA1B-RELA; test: as above
How it was run: as §1

[28] = test system: A549-GM130-SQSTM1; test: as above
How it was run: as §1

[29] = test system: A549-TUBA1B-RELA; test: as above
How it was run: as §1

[30] = test system: A549-ACTB-RAB5A; test: as above
How it was run: as §1

BrC1C(Br)C(Br)C(Br)C(Br)C1Br (stereo not drawn) [1,2,3,4,5,6-Hexabromocyclohexane]
active: phenotypically active [9] 1
inactive: phenotypically active [2] 0 | phenotypically active [3] 0 | phenotypically active [4] 0 | phenotypically active [5] 0 | phenotypically active [6] 0 | phenotypically active [7] 0 | phenotypically active [8] 0 | phenotypically active [10] 0 | phenotypically active [11] 0 | phenotypically active [12] 0 | phenotypically active [13] 0 | phenotypically active [14] 0 | phenotypically active [15] 0 | phenotypically active [16] 0
9 µM: lowest phenotypically active concentration [1]

CCC(=O)O[C@](Cc1ccccc1)(c1ccccc1)[C@H](C)CN(C)C [propoxyphene]
inactive: phenotypically active [3] 0 | phenotypically active [5] 0 | phenotypically active [7] 0 | phenotypically active [8] 0 | phenotypically active [9] 0 | phenotypically active [10] 0 | phenotypically active [11] 0 | phenotypically active [12] 0 | phenotypically active [13] 0 | phenotypically active [14] 0 | phenotypically active [15] 0 | phenotypically active [16] 0

CCCN1C[C@H](CSC)C[C@@H]2c3cccc4[nH]cc(c34)C[C@H]21 [pergolide]
9 µM: lowest phenotypically active concentration [17]
inactive: phenotypically active [2] 0 | phenotypically active [3] 0 | phenotypically active [4] 0 | phenotypically active [5] 0 | phenotypically active [6] 0 | phenotypically active [7] 0 | phenotypically active [8] 0 | phenotypically active [9] 0 | phenotypically active [10] 0 | phenotypically active [11] 0 | phenotypically active [12] 0 | phenotypically active [13] 0 | phenotypically active [15] 0 | phenotypically active [16] 0
active: phenotypically active [14] 1

C[C@]12CC[C@H]3[C@@H](CCC4=CC(=O)CC[C@@]43C)[C@@H]1CC[C@@H]2O [testosterone]
3 µM: lowest phenotypically active concentration [18]
active: phenotypically active [8] 1 | phenotypically active [14] 1
9 µM: lowest phenotypically active concentration [17]
inactive: phenotypically active [2] 0 | phenotypically active [3] 0 | phenotypically active [4] 0 | phenotypically active [5] 0 | phenotypically active [6] 0 | phenotypically active [7] 0 | phenotypically active [9] 0 | phenotypically active [10] 0 | phenotypically active [11] 0 | phenotypically active [12] 0 | phenotypically active [13] 0 | phenotypically active [15] 0 | phenotypically active [16] 0

C=C(C)[C@H]1Cc2c(ccc3c2O[C@@H]2COc4cc(OC)c(OC)cc4[C@@H]2C3=O)O1 [Rotenone]
≤ 0.3 µM: lowest phenotypically active concentration [19] | lowest phenotypically active concentration [20] | lowest phenotypically active concentration [21] | lowest phenotypically active concentration [18] | lowest phenotypically active concentration [1] | lowest phenotypically active concentration [22] | lowest phenotypically active concentration [23] | lowest phenotypically active concentration [24] | lowest phenotypically active concentration [26]
active: phenotypically active [3] 1 | phenotypically active [5] 1 | phenotypically active [7] 1 | phenotypically active [8] 1 | phenotypically active [9] 1 | phenotypically active [10] 1 | phenotypically active [11] 1 | phenotypically active [12] 1 | phenotypically active [13] 1 | phenotypically active [14] 1 | phenotypically active [15] 1 | phenotypically active [16] 1
1 µM: lowest phenotypically active concentration [25] | lowest phenotypically active concentration [17] | lowest phenotypically active concentration [27]

Cc1sc2c(c1C)C(c1ccc(Cl)cc1)=N[C@H](CC(=O)OC(C)(C)C)c1nnc(C)n1-2
9 µM: lowest phenotypically active concentration [21] | lowest phenotypically active concentration [18] | lowest phenotypically active concentration [1] | lowest phenotypically active concentration [17] | lowest phenotypically active concentration [27]
active: phenotypically active [7] 1 | phenotypically active [8] 1 | phenotypically active [9] 1 | phenotypically active [14] 1 | phenotypically active [16] 1
inactive: phenotypically active [2] 0 | phenotypically active [3] 0 | phenotypically active [4] 0 | phenotypically active [5] 0 | phenotypically active [6] 0 | phenotypically active [10] 0 | phenotypically active [11] 0 | phenotypically active [12] 0 | phenotypically active [13] 0 | phenotypically active [15] 0

CC[C@@H](C)C(=O)O[C@H]1[C@H](O)[C@H]2[C@@H](CN3C[C@@H](C)CC[C@H]3[C@@]2(C)O)C2C[C@]34O[C@]5(O)[C@@H](OC(=O)[C@](C)(O)CC)CC[C@@]3(C)[C@@H]5[C@@H](OC(C)=O)[C@@H](OC(C)=O)[C@H]4[C@@]21O (stereo partly drawn) [Protoveratrine A]
inactive: phenotypically active [2] 0 | phenotypically active [3] 0 | phenotypically active [5] 0 | phenotypically active [6] 0 | phenotypically active [7] 0 | phenotypically active [8] 0 | phenotypically active [9] 0 | phenotypically active [10] 0 | phenotypically active [11] 0 | phenotypically active [12] 0 | phenotypically active [13] 0 | phenotypically active [14] 0 | phenotypically active [15] 0 | phenotypically active [16] 0
3 µM: lowest phenotypically active concentration [28]
active: phenotypically active [4] 1

COc1cc2c(cc1O)C[C@H]1c3c(cc(O)c(OC)c3-2)CCN1C [Boldine]
1 µM: lowest phenotypically active concentration [17]
active: phenotypically active [4] 1 | phenotypically active [6] 1 | phenotypically active [7] 1 | phenotypically active [14] 1
inactive: phenotypically active [2] 0 | phenotypically active [3] 0 | phenotypically active [5] 0 | phenotypically active [8] 0 | phenotypically active [9] 0 | phenotypically active [10] 0 | phenotypically active [11] 0 | phenotypically active [12] 0 | phenotypically active [13] 0 | phenotypically active [15] 0 | phenotypically active [16] 0
9 µM: lowest phenotypically active concentration [28] | lowest phenotypically active concentration [29] | lowest phenotypically active concentration [21]

C=C1C/C(=C\C)C(=O)O[C@@H]2CCN3CC=C(COC(=O)[C@]1(C)O)[C@H]23 [Seneciphylline]
9 µM: lowest phenotypically active concentration [22]
inactive: phenotypically active [2] 0 | phenotypically active [3] 0 | phenotypically active [4] 0 | phenotypically active [5] 0 | phenotypically active [6] 0 | phenotypically active [7] 0 | phenotypically active [8] 0 | phenotypically active [9] 0 | phenotypically active [11] 0 | phenotypically active [12] 0 | phenotypically active [13] 0 | phenotypically active [14] 0 | phenotypically active [15] 0 | phenotypically active [16] 0
active: phenotypically active [10] 1

C[C@H]1C(=O)O[C@@H]2CCN3CC=C(COC(=O)[C@](C)(O)[C@]1(C)O)[C@H]23 [Monocrotaline]
3 µM: lowest phenotypically active concentration [29]
inactive: phenotypically active [2] 0 | phenotypically active [3] 0 | phenotypically active [4] 0 | phenotypically active [5] 0 | phenotypically active [7] 0 | phenotypically active [8] 0 | phenotypically active [9] 0 | phenotypically active [10] 0 | phenotypically active [11] 0 | phenotypically active [12] 0 | phenotypically active [13] 0 | phenotypically active [14] 0 | phenotypically active [15] 0 | phenotypically active [16] 0
active: phenotypically active [6] 1

C[C@H](N)Cc1ccccc1 [dextroamphetamine]
active: phenotypically active [2] 1 | phenotypically active [4] 1 | phenotypically active [6] 1
inactive: phenotypically active [3] 0 | phenotypically active [7] 0 | phenotypically active [8] 0 | phenotypically active [9] 0 | phenotypically active [11] 0 | phenotypically active [12] 0 | phenotypically active [13] 0 | phenotypically active [14] 0 | phenotypically active [16] 0
3 µM: lowest phenotypically active concentration [30] | lowest phenotypically active concentration [28] | lowest phenotypically active concentration [29]

O=P1(N(CCCl)CCCl)NCCCO1 (stereo not drawn) [cyclophosphamide]
inactive: phenotypically active [3] 0 | phenotypically active [5] 0 | phenotypically active [7] 0 | phenotypically active [8] 0 | phenotypically active [9] 0 | phenotypically active [10] 0 | phenotypically active [11] 0 | phenotypically active [12] 0 | phenotypically active [13] 0 | phenotypically active [14] 0 | phenotypically active [15] 0 | phenotypically active [16] 0

N[C@@H]1C[C@H]1c1cc(F)cc(F)c1OCc1ccccc1
active: phenotypically active [12] 1 | phenotypically active [14] 1 | phenotypically active [15] 1
9 µM: lowest phenotypically active concentration [24] | lowest phenotypically active concentration [17] | lowest phenotypically active concentration [26]
inactive: phenotypically active [2] 0 | phenotypically active [3] 0 | phenotypically active [4] 0 | phenotypically active [5] 0 | phenotypically active [6] 0 | phenotypically active [7] 0 | phenotypically active [8] 0 | phenotypically active [9] 0 | phenotypically active [10] 0 | phenotypically active [11] 0 | phenotypically active [13] 0 | phenotypically active [16] 0

CN1C[C@H](CO)C=C2c3cccc4[nH]cc(c34)C[C@H]21 [Lysergol]
inactive: phenotypically active [2] 0 | phenotypically active [3] 0 | phenotypically active [4] 0 | phenotypically active [5] 0 | phenotypically active [6] 0 | phenotypically active [7] 0 | phenotypically active [8] 0 | phenotypically active [9] 0 | phenotypically active [10] 0 | phenotypically active [11] 0 | phenotypically active [12] 0 | phenotypically active [13] 0 | phenotypically active [15] 0 | phenotypically active [16] 0
active: phenotypically active [14] 1
9 µM: lowest phenotypically active concentration [17]
